Source: PubChem
LYPLA2 counter = LYPLA2 (human) inhibition in PME1 counter-screen; recombinant LYPLA2, FP-Rh probe fluorescence polarization; inhibition, % at 5.9 µM; hit rate 0.38% among 320,000; AID 2177;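 active = inhibition above the screen-wide mean plus 3 SD, limit set per campaign, cut at about 26% in these data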
Fam108B counter = blocks mouse Fam108B hydrolase in RBBP9 counter-screen; recombinant Fam108B, FP-Rh probe fluorescence polarization; inhibition, % at 9.51 µM; hit rate 0.33% among 300,000; AID 1947;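 active = inhibition above the screen mean inhibition plus 3 SD, computed separately per campaign, cut at about 18% in these data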;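 also: inhibitors lower polarization as less probe binds the enzyme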
PME-1 primary = PME-1 (human) inhibition; Q9Y570; recombinant PME-1, FP-Rh probe fluorescence polarization; inhibition, % at 5.9 µM; hit rate 0.53% among 320,000; AID 2130;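 active = inhibition above the campaign mean of all compounds plus 3 SD, cut at about 26% in these data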;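 also: competitive labeling of PME-1 active site by serine hydrolase directed probe; inhibitors block probe labeling so polarization falls and inhibition rises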
GSTO1 inh = blocks human GSTO1 in RBBP9 counter-screen; recombinant GSTO1, activity-based probe fluorescence polarization; inhibition, % at 5.96 µM; hit rate 1.1% among 300,000; AID 1974;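 active = inhibition above the campaign mean inhibition plus 3 SD, cut at about 35% in these data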
Target sequence (P78417 whole entry, looked up): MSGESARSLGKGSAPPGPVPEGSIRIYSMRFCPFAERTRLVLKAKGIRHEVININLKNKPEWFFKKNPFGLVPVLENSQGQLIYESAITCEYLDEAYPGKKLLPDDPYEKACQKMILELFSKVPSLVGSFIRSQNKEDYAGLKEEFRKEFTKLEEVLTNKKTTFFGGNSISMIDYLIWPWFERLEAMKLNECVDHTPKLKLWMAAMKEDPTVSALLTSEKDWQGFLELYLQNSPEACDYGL
PREPL inhibitor = inhibitors of human prolyl oligopeptidase-like enzyme PREPL; inhibition, % at 5.96 µM; hit rate 0.68% among 320,000; Q4J6C6; recombinant PREPL, fluorescence polarization activity-based probe; in the data active = inhibition above about 43%
LYPLA1 counter = counter-screen for PME1 inhibitors: inhibitors of human LYPLA1; AID 2174; O75608; recombinant LYPLA1, FP-Rh probe fluorescence polarization; hit rate 0.16% among 320,000; inhibition, % at 5.9 µM;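 active = inhibition above the mean of all tested compounds plus 3 SD, set per campaign, cut at about 14% in these data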;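 also: inhibitors block serine hydrolase probe labeling of LYPLA1 so polarization falls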
Target sequence (O75608 whole entry, looked up): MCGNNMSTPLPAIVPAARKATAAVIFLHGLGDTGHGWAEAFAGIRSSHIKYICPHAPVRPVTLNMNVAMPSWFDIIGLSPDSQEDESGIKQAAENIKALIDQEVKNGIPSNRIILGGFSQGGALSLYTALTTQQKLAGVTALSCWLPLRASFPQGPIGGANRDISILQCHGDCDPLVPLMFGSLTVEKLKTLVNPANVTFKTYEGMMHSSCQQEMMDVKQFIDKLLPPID
LYPLA2 conf = LYPLA2 (human) inhibition, confirmation counter-screen | shares compounds with LYPLA2 counter | recombinant LYPLA2, FP-Rh probe fluorescence polarization | inhibition, % at 5.9 µM | hit rate 72% among 1,100 | AID 2232;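 active = mean inhibition across replicates above the hit cutoff set in the primary screen, cut at about 26% in these data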;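 also: blocked labeling of the enzyme by serine hydrolase FP-Rh probe lowers polarization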
LYPLA2 gel ABPP = inhibitors of human LYPLA2; shares compounds with LYPLA2 counter; rhLYPLA2 in mouse brain proteome, gel ABPP FP-Rh; inhibition, % at 20 µM; hit rate 30% among 150; AID 652029;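 active = inhibition of LYPLA2 enzyme probe labeling above about 50%, limit read from the data; inactive = inhibition below that limit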;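 also: loss of FP-Rh probe labeling of the LYPLA2 gel band measured as band density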
A number is an active result; 0 = inactive; - = no result given. Only some compounds are listed: those with a hit (about 1.9% of all), similar ones and a draw of the others.

SMILES	LYPLA2 counter	Fam108B counter	PME-1 primary	GSTO1 inh	PREPL inhibitor	LYPLA1 counter	LYPLA2 conf	others
Cn1c(-c2ccccc2)cnc1NCc1cc2c(cc1[N+](=O)[O-])OCO2	29	0	0	0	0	0	41
NS(=O)(=O)c1ccc(Sc2nc3ccccc3s2)c([N+](=O)[O-])c1	0	0	0	0	0	0	-
COc1cc(Cl)cc(C=O)c1OCC(=O)O	0	0	0	0	0	0	-
O=C(O)c1ccc(-n2nnc3ccccc32)c([N+](=O)[O-])c1	0	0	0	0	0	0	-
CCN(CC(=O)Nc1cc(Cl)ccc1C)C(=O)c1ccc(=O)n(Cc2ccccc2)n1	0	0	0	0	0	0	-
CC(=O)c1c(C)[nH]c(C(=O)OCC(=O)NCc2ccc3c(c2)OCO3)c1C	0	-	0	-	0	0	-
COc1cc(CNCCc2ccccc2)ccc1OCc1ccc(Cl)nc1	0	0	0	0	0	0	-
O=C1[C@@H]2Cc3c([nH]c4ccccc34)CN2C(=O)CN1CCCCCO	30	0	0	0	0	0	0
Cc1ccc(NC(=O)CCC(=O)OCC(=O)c2ccc(Oc3ccc([N+](=O)[O-])cc3)cc2)c(C)c1	29	0	0	0	0	0	26
Cc1ccc(C(=O)N2CCN(c3ccc(NC(=O)c4cccnc4Cl)cc3)CC2)cc1	48.8	0	0	0	0	0	57.2	LYPLA2 gel ABPP=0
COc1ccccc1OCCn1c(=O)oc2ccc(C)cc21	0	0	0	0	0	0	-
O=C(COC(=O)c1ccccn1)NCCc1ccc(Cl)cc1	-	-	-	-	0	-	-
COc1ccc2c(c1)CCc1c(C(=O)N3CCOCC3)noc1-2	0	0	0	0	0	0	-
O=[N+]([O-])c1ccc(Sc2ccc(Cl)c(Cl)c2)nc1	40	0	0	0	0	0	31
Cc1cnc(CNC(=O)c2ccc3oc(Cc4ccc(Cl)cc4)nc3c2)cn1	0	0	0	0	0	0	-
CCOc1ccc(S(=O)(=O)NCC(=O)NC2CCCCC2)cc1	0	-	0	-	0	0	-
CCOC(=O)C1=C(COC(=O)CC(C)c2ccccc2)NC(=O)NC1C (stereo not given)	0	-	0	-	0	0	-
CN(Cc1nc2ccccc2c(=O)[nH]1)C(=O)c1cccc(S(=O)(=O)N2CCc3ccccc32)c1	-	-	-	-	0	-	-
CCOc1ccccc1C(=O)NCC(=O)N1CCN(Cc2ccc3c(c2)OCO3)CC1	62	-	0	-	0	0	57	LYPLA2 gel ABPP=0
CCC(=O)NC(=S)Nc1ccc(N2CCN(C(=O)c3ccc(Cl)cc3)CC2)cc1	29.0	0	0	0	0	0	35.5
CC(=O)Nc1ccc(CN2CCN(c3cccc(C(F)(F)F)c3)CC2)cc1	54.5	0	0	0	0	0	57.8	LYPLA2 gel ABPP=0
COC(=O)c1ccc(N2CCC(c3cc(-c4ccc(OC)cc4)n[nH]3)CC2)c([N+](=O)[O-])c1	26	0	0	0	0	0	0
OC(COc1cccc2ccccc12)CN1CCN(c2cccc(Cl)c2)CC1 (stereo not given)	35.3	0	0	0	0	0	0
CC(C)CCN1CC(=O)N2Cc3[nH]c4ccccc4c3C[C@H]2C1=O	60	0	0	0	0	0	56	LYPLA2 gel ABPP=0
CCOC(=O)C1=C(C)NC(C)=C(C(=O)OCC)C1C(=O)OCC(=O)NC1CCCCC1	-	-	-	-	0	-	-
SMILES	LYPLA2 counter	Fam108B counter	PME-1 primary	GSTO1 inh	PREPL inhibitor	LYPLA1 counter	LYPLA2 conf	others
COc1ccc(N2CCN(C(=O)CCCN3C(=O)c4cccc5cccc(c45)C3=O)CC2)cc1	73.2	0	0	0	0	0	63.3	LYPLA2 gel ABPP=0
O=c1cc(Cl)c(-c2ccccc2)nn1Cc1ccc(Cl)cc1	26.4	0	0	0	0	0	35.1
CC(=O)c1ccc(N2CCC(c3cc(-c4ccc(Cl)cc4)n[nH]3)CC2)c([N+](=O)[O-])c1	0	0	0	0	0	0	-
O=C(COc1ccc(Cl)cc1)N1CCN(Cc2ccc3c(c2)OCO3)CC1	34	0	0	0	0	0	29
Cn1c(C(=O)N2CCN(c3cccc(C(F)(F)F)c3)CC2)cc2sccc21	26.9	0	0	0	0	0	0
O=C(Nc1ncccc1O)c1cccc(S(=O)(=O)N2CCc3ccccc32)c1	27	0	0	0	0	0	0
O=C(NC(=S)/C(=C1\CCCCCN1)[N+](=O)[O-])c1ccccc1	-	-	-	-	0	-	-
O=C(CCCSc1ccc(Cl)cc1)Nc1cc(S(=O)(=O)N2CCOCC2)ccc1O	0	-	0	-	0	0	-
COc1ccc(-c2cc(C3CCN(c4ccc(C(C)=O)cc4[N+](=O)[O-])CC3)[nH]n2)cc1	37	0	0	0	0	0	42
COc1ccc(NC(=O)CSc2nnc(C)c3ccccc23)cc1	31.7	0	0	0	0	0	0
Cc1cc(C)cc(NC(=O)CN2C(=O)COc3ccc(S(=O)(=O)N4CCCC4)cc32)c1	37.2	0	0	0	0	0	33.4
CCOCCn1c(CN(C)Cc2ccccc2)nc2c1c(=O)n(C)c(=O)n2C	0	0	0	0	0	0	-
CCn1cc(C(=O)N2CCCC(N3CCN(c4cccc(C(F)(F)F)c4)CC3)C2)cn1 (stereo not given)	31.7	0	0	0	0	0	0
COc1ccc(/C=C2\CCc3ccccc3C2=O)cc1O	0	0	0	0	0	0	-
Cc1ccc(C(=O)NC2CC3CCC(C2)N3C)cc1 (stereo not given)	0	-	0	-	0	0	-
C/C(=N/OC(=O)C1CC1)c1cc(-c2ccc(Cl)cc2)no1	37	0	0	0	0	0	0
CC(=O)c1ccc(NC(=O)Nc2ccc3c(c2)N(C)C(=O)CS3)cc1	0	0	0	0	0	0	-
O=[N+]([O-])c1cccnc1SCc1c(F)cccc1Cl	32	0	0	0	0	0	38
Cc1cc(C(=O)NC(C)c2ccccc2)c2cc(F)ccc2n1 (stereo not given)	28	0	0	0	0	0	0
CC(=O)c1ccc(S(=O)(=O)N2CCC(NC(=O)Nc3cccc(F)c3)CC2)cc1	37.2	0	0	0	0	0	47.2
CC(=O)Nc1ccc(S(=O)(=O)NC2CCSc3ccccc32)cc1 (stereo not given)	32	0	0	0	0	0	0
COCCn1c(COC)nc2ccccc21	0	0	0	0	0	0	-
Nc1ncccc1C(=O)OCC(=O)N1CCN(S(=O)(=O)c2ccc(Cl)cc2)CC1	0	-	0	-	0	0	-
